Drawing on PubChem BioAssay (Tox21), this text covers Potency and max activation for 13 molecules.

“And” between values parts separate entries of the source, which are not always exact repeats. Equal entries are not always repeated. Results filed as inconclusive are left out. A structure can be active in one record and inactive in another. The source made the active and inactive calls. The call rests on the fitted dose curve; in most records, active means well fitted curve in the direction sought with a large enough effect in the repeat runs; inconclusive means weak or mixed curves; inactive means no such curve, though single readings can be large; an effect the other way counts as inactive or inconclusive.

A short description of test [1]: Human pregnane X receptor (PXR) small molecule agonists, qHTS cell viability counter screen (AID 1346977). Further: nearly all actives have a fitted effect of over 50% in size. An outline of the steps:
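Viability counter screen: CellTiter-Fluor signal in PXR-Luc HepG2 cells, 24hr compound exposure, 37C, 5% CO2.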
On the technique in general: Quantitative high-throughput screening tests each substance at several concentrations.

Test [2] is described as follows: Caspase-3/7 induction in HepG2 cells by small molecules, qHTS assay (AID 1346978). Further: nearly all actives have a fitted effect of over 15% in size. Put shortly: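 Wild-type HepG2 cells (2,000/well) were settled 5 h at 37 C, 5% CO2, then exposed to compounds in DMSO for 17 h. Caspase-3/7 activity was read by luminescence 30 min after adding Caspase-Glo 3/7 reagent at room temperature.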
The nature of test [3]: Caspase-3/7 induction in CHO-K1 cells by small molecules, qHTS cell viability counter screen (AID 1346979). Further: nearly all actives have a fitted effect of over 35% in size. Further: potency means the concentration at half of the fitted maximal effect. Put shortly:
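Viability readout by fluorescence (CellTiter-Fluor) on wild-type CHO-K1 cells exposed for 16hr at 37C and 5% CO2 to compounds delivered in DMSO; reagent incubated 1hr before reading.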

A short description of test [4]: Caspase-3/7 induction in CHO-K1 cells by small molecules, qHTS assay (AID 1346980). Further: nearly all actives have a fitted effect of over 15% in size. Put shortly:
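Wild-type cells were seeded at 1,500 per well and settled 5 hr at 37 C, 5% CO2, then exposed to DMSO-dissolved compounds for 17 hr. Caspase-Glo 3/7 reagent was added, and luminescence was read after 30min at room temperature.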

Test [5] can be described thus: Caspase-3/7 induction in HepG2 cells by small molecules, qHTS cell viability counter screen (AID 1346981). Further: nearly all actives have a fitted effect of over 30% in size. Further: potency means the concentration at half of the fitted maximal effect. Put shortly: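 Cell viability is measured as a cytotoxicity counter screen alongside the Caspase-Glo 3/7 readout in identical wells. Wild-type HepG2 cells are treated with test compounds for 16 hr at 37 C before CellTiter-Fluor addition and a 1-hr incubation.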

The target of test [6] is Nuclear receptor subfamily 1 group I member 2 (Homo sapiens) (UniProt O75469). The test is described as follows: Human pregnane X receptor (PXR) small molecule agonists, qHTS assay (AID 1346982). Further: nearly all actives have a fitted effect of over 35% in size. Further: potency means the concentration at half of the fitted maximal effect. Put shortly: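 Cells: HepG2 stably carrying PXR-Luc. Medium held 5% charcoal-stripped FBS. Compounds in DMSO added after 5 hr plating, incubated 24 hr, then luminescence quantified with ONE-Glo.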
Nuclear receptor subfamily 1 group I member 2 (Homo sapiens), sequence (O75469 whole entry, looked up): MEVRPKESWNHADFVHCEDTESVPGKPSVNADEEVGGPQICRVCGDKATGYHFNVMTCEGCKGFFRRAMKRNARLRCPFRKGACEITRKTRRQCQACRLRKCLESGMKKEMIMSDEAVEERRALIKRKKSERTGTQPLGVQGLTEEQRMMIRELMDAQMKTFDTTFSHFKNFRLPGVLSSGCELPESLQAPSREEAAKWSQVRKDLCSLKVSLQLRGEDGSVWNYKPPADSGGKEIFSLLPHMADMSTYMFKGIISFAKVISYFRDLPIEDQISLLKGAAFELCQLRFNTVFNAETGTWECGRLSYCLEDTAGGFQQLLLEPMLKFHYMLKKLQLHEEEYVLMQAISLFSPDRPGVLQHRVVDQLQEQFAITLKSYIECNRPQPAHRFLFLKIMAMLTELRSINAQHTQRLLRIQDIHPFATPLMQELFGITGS

The target of test [7] is Cytochrome P450 2D6 (Homo sapiens) (UniProt P10635). The test is described as follows: Cytochrome P450 Family 2 Subfamily D Member 6 (CYP2D6) small molecule antagonists: luciferase reporter qHTS assay (AID 1671196). Further: nearly all actives have a fitted effect of over 50% in size. Further: potency means the concentration at half of the fitted maximal effect. An outline of the steps:
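Enzyme and proluciferin substrate were first combined with test chemical for 10 min at room temperature. Adding NADPH regeneration solution started a 1 h reaction, stopped with luciferin detection reagent and read by luminescence 20 min later.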
For orientation: Reporter assays use an easily measured gene product as a stand-in for the process of interest.

Test [8] deals with Cytochrome P450 2C19 (Homo sapiens) (UniProt P33261). Put plainly: Cytochrome P450 Family 2 Subfamily C Member 19 (CYP2C19) small molecule antagonists: luciferase reporter qHTS assay (AID 1671197). Further: nearly all actives have a fitted effect of over 65% in size. Further: potency means the concentration at half of the fitted maximal effect. An outline of the steps: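 CYP2C19 P450-Glo, 1536-well qHTS. Cpd + enzyme/proluciferin substrate 10 min RT; + NADPH regen, 37C 1 h; stop with luciferin detection reagent, 20 min RT, luminescence (RLU). Pos ctrl ketoconazole.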
Cytochrome P450 2C19 (Homo sapiens), sequence (P33261 whole entry, looked up): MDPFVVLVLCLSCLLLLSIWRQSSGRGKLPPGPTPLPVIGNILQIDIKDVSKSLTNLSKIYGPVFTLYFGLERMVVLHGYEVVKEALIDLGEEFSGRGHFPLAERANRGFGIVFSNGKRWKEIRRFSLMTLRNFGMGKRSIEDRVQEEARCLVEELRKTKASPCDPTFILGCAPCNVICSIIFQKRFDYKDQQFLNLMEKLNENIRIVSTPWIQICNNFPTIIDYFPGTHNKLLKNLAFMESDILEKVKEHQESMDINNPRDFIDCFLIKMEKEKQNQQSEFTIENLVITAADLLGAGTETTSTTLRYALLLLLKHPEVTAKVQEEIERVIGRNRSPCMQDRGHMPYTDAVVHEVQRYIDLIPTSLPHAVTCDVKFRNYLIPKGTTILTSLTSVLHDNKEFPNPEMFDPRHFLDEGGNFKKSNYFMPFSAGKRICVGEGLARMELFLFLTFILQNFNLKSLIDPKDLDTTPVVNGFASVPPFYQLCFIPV

In test [9] the target is Cytochrome P450 2C9 (Homo sapiens) (UniProt P11712). The test is described as follows: Cytochrome P450 Family 2 Subfamily C Member 9 (CYP2C9) small molecule antagonists: luciferase reporter qHTS assay (AID 1671198). Further: nearly all actives have a fitted effect of over 50% in size. Further: potency means the concentration at half of the fitted maximal effect. Put shortly:
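CYP2C9 activity was measured with a P450-Glo proluciferin substrate. Enzyme–substrate mix was held with compound for 10 min at room temperature, then NADPH regeneration solution was added for 1 h at 37C. Luciferin product was read as luminescence.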

Test [10] concerns the target Cytochrome P450 1A2 (Homo sapiens) (UniProt P05177). Put plainly: Cytochrome P450 Family 1 Subfamily A Member 2 (CYP1A2) small molecule antagonists: luciferase reporter qHTS assay (AID 1671199). Further: nearly all actives have a fitted effect of over 50% in size. Further: potency means the concentration at half of the fitted maximal effect. An outline of the steps: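 Compounds were incubated with CYP1A2 and a luminogenic proluciferin substrate for 10 min at room temperature before the reaction was started with NADPH regeneration solution. After 1 h, detection reagent was added and light output, proportional to CYP activity, was recorded.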

Test [11] concerns the target Voltage-gated inwardly rectifying potassium channel KCNH2 (Homo sapiens) (UniProt Q12809). Put plainly: Human Ether-a-go-go-Related Gene (hERG) channel small molecule antagonists: fluorescence cell-based qHTS assay (AID 1671200). Further: nearly all actives have a fitted effect of over 50% in size. Further: potency means the concentration at half of the fitted maximal effect. An outline of the steps: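 Thallium served as the potassium surrogate; its influx into dye-loaded U2OS cells carrying the channel was measured by fluorescence over 2 min.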

The target in test [12] is Cytochrome P450 3A4 (Homo sapiens) (UniProt P08684). The test is described as follows: Cytochrome P450 Family 3 Subfamily A Member 4 (CYP3A4) small molecule antagonists: luciferase reporter qHTS assay (AID 1671201). An outline of the steps: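 Relative luminescence units after 20 min with luciferin detection reagent served as read-out. Beforehand, CYP3A4 turned over a proluciferin substrate for 1 h at room temperature with NADPH regeneration, following 10 min compound preincubation.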
Cytochrome P450 3A4 (Homo sapiens), sequence (P08684 whole entry, looked up): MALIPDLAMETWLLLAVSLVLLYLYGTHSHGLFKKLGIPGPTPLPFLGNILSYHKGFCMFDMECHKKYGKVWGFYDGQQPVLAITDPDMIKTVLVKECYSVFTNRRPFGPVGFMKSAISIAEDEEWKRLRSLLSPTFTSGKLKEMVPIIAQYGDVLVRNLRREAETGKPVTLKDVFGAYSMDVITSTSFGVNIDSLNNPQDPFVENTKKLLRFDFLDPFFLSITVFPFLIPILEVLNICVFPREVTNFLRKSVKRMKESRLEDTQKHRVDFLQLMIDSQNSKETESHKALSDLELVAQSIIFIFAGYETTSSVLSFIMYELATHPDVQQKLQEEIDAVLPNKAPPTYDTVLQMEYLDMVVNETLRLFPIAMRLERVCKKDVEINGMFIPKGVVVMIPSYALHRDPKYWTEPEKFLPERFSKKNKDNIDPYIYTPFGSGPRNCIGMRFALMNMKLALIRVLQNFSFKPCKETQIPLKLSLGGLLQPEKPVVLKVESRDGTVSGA

The target of test [13] is Nuclear receptor subfamily 1 group I member 2 (Rattus norvegicus) (UniProt Q9R1A7). The test is described as follows: Rat pregnane X receptor (rPXR) activation by small molecules, qHTS assay (AID 1346983). Further: nearly all actives have a fitted effect of over 20% in size. The conditions noted are these: rPXR luciferase reporter cells, One-Glo luminescence, 24 h; max activation: stronger effect = higher value. Put shortly: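 Cell-based rPXR luciferase reporter assay, 2,000 cells per well, rested 5hr at 37 C before compound addition in DMSO, then 24 hr at 37 C. One-Glo reagent was added and luminescence read after 30 min at room temperature.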
Nuclear receptor subfamily 1 group I member 2 (Rattus norvegicus), sequence (Q9R1A7 whole entry, looked up): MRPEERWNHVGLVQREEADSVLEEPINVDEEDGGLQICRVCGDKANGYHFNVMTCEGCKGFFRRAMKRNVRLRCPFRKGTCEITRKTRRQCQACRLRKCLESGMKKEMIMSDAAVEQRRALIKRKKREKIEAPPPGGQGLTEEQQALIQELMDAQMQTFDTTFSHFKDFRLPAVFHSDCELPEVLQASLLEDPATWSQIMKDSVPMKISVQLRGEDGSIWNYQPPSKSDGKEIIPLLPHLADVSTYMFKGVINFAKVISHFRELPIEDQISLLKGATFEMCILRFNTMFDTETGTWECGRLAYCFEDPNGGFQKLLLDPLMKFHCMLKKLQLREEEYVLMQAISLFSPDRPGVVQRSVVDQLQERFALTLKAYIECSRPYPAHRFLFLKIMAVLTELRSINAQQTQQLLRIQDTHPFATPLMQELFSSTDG

In test [14] the target is Nuclear receptor subfamily 1 group I member 2 (Homo sapiens) (UniProt O75469). Put plainly: CYP3A4 induction through human pregnane X receptor (PXR) by small molecules, qHTS assay (AID 1346984). Further: nearly all actives have a fitted effect of over 40% in size. Put shortly: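 Quantitative HTS in DPX-2 cells, i.e. HepG2 transfected with PXR response element and CYP3A4-promoter luciferase. Compounds in DMSO incubated 24hr at 37C; then P450-Glo CYP3A4 substrate, 3uM final, 3hr; One-Glo luminescence.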

For test [15] the target is unchanged. The test is described as follows: Human pregnane X receptor (PXR) activation by small molecules, qHTS assay (AID 1346985). Further: nearly all actives have a fitted effect of over 40% in size. An outline of the steps: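 DPX-2 cells (HepG2 co-transfected with a PXR response element and a CYP3A4-promoter luciferase construct) were seeded at 2,000 per well, rested 5 hr at 37C, then exposed to DMSO-dissolved compounds for 24 hr. Activation was read as luciferase luminescence.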
On the % scale 0 is the no-effect control and ±100 the full control effect.

Cytochrome P450 1A2 (Homo sapiens), sequence (P05177 whole entry, looked up): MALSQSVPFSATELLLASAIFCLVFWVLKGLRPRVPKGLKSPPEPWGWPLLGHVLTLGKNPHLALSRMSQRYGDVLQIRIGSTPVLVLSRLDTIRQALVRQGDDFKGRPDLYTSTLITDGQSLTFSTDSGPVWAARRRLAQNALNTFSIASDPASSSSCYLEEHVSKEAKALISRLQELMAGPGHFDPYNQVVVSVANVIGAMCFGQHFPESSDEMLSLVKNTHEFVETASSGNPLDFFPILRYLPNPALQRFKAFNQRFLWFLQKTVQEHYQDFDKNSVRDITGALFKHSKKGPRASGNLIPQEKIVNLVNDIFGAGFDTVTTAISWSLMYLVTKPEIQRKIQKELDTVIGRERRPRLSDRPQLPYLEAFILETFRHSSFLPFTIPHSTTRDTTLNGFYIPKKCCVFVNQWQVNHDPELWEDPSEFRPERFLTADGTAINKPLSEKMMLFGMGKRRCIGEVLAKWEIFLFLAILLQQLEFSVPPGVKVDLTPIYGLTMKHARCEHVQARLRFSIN
Cytochrome P450 2C9 (Homo sapiens), sequence (P11712 whole entry, looked up): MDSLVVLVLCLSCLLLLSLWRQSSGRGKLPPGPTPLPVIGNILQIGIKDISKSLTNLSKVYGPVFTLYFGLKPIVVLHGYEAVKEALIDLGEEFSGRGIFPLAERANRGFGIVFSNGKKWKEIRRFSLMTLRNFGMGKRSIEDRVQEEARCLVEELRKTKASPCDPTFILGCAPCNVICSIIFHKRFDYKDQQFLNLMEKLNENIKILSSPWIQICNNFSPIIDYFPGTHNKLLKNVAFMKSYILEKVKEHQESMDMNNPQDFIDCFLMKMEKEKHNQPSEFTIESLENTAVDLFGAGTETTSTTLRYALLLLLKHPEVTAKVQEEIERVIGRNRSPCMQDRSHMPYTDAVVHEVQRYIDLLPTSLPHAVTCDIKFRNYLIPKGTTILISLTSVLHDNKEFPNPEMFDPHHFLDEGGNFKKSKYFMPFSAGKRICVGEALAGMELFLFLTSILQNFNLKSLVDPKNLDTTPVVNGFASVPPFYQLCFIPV
Voltage-gated inwardly rectifying potassium channel KCNH2 (Homo sapiens), sequence (Q12809 whole entry, looked up): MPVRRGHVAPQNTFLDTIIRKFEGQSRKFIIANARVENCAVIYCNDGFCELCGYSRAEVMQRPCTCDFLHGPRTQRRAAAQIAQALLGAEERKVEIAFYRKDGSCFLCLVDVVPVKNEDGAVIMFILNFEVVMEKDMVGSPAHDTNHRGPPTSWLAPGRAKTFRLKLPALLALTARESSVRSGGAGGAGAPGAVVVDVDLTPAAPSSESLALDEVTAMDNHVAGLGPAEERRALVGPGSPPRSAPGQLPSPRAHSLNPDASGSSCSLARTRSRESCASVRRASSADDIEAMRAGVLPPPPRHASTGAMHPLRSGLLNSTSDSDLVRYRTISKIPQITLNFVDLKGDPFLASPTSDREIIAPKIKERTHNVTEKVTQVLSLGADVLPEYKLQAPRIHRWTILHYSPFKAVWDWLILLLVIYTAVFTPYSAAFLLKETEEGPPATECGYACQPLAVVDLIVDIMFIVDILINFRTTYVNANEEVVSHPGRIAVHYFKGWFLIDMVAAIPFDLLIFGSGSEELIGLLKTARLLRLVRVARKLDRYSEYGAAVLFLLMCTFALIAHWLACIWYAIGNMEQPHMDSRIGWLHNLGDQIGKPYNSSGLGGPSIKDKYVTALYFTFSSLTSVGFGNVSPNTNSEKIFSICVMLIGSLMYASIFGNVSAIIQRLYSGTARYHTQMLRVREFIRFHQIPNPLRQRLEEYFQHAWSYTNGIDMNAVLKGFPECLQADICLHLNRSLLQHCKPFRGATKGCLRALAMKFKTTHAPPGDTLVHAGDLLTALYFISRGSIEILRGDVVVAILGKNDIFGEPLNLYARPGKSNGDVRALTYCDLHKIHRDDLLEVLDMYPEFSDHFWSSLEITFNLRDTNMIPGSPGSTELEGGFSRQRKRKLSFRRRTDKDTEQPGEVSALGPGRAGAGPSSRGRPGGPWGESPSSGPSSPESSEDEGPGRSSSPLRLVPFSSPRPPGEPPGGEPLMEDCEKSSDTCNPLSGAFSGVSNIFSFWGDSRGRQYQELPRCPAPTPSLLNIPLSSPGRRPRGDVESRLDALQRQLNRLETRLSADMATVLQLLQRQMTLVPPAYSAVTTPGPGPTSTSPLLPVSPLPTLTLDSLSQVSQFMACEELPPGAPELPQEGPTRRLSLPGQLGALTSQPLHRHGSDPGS
Cytochrome P450 2D6 (Homo sapiens), sequence (P10635 whole entry, looked up): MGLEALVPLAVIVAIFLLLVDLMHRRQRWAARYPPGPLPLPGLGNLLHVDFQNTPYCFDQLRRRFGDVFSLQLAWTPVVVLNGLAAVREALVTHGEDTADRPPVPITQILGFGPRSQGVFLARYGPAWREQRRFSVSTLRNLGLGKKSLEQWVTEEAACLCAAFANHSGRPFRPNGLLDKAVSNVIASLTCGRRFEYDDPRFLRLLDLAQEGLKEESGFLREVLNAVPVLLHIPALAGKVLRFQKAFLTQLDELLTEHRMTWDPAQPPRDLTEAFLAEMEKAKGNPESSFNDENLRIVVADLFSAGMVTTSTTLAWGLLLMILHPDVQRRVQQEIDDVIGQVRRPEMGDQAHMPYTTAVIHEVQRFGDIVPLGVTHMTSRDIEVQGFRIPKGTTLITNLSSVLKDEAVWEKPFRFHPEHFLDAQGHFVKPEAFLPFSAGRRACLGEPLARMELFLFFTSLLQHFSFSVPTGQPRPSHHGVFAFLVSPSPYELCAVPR

`CCCCCCC(C)O` (centres undefined): the Potency result in [1], in test [2], in [3], in [4], in test [5] and in [6] was “inactive” each time. In addition, the Potency entry in test [7], in test [8], in [9], in [10], in [11] and in test [12] was “inactive” in each case.

Take `OC[C@@H](O)[C@@H](O[C@@H]1O[C@H](CO)[C@H](O)[C@H](O)[C@H]1O)[C@H](O)[C@@H](O)CO`: the Potency result in [1], in [2], in test [3], in test [4], in [5] and in test [6] was “inactive” each time. Besides, the Potency result in test [14], in [15], in [8], in [9], in [11] and in test [12] was “inactive” each time. In addition, the max activation in [13] is -8.22% (inactive). The Potency in test [10] was 35.1 µM (active) and inactive.

Regarding `COc1ccc2nc(N)sc2c1`, the Potency result in test [1], in [2], in test [3], in [4], in [5] and in test [11] was “inactive” each time. In addition, the Potency in [6] is 48.6 µM (active) and 21.7 µM (active); in test [7], 10 µM (active) and 63.3 µM (active); in [8] it was 39.9 µM (active) and 71 µM (active); in test [9], 39.9 µM (active); in test [10], 22.5 µM (active) and 31.7 µM (active).

As to `CC(=O)O[C@]1(C(C)=O)CC[C@H]2[C@@H]3C=C(Cl)C4=CC(=O)CC[C@]4(C)[C@H]3CC[C@@]21C`, the Potency result in [1], in test [2], in test [4], in test [14], in [15] and in test [10] was “inactive” throughout. The Potency result in test [11] and in test [12] was “inactive” each time. For the same molecule, the Potency is 61 µM (active) in test [3]; 61 µM (active) and inactive in [5]; 68.5 µM (active) and inactive in [6]; 12.6 µM (active) and 4.36 µM (active) in [8]; 20 µM (active) and 15.5 µM (active) in test [9].

For the molecule `CC(=O)O[C@]1(C(C)=O)CC[C@H]2[C@@H]3C=C(C)C4=CC(=O)CC[C@]4(C)[C@H]3CC[C@@]21C`, the Potency entry in test [1], in [2], in test [4], in [5], in test [14] and in [15] was “inactive” in each case. Besides, the Potency result in test [7], in test [10], in test [11] and in [12] was “inactive” throughout. The Potency is 68.6 µM (active) in test [3]; 27.3 µM (active) in test [6]; 7.1 µM (active) and 6.92 µM (active) in [8]; 7.96 µM (active) and 8.71 µM (active) in [9].

With `CN(C)/N=N/c1nc[nH]c1C(N)=O`, the Potency entry in test [1], in test [2], in test [3], in test [4], in [5] and in test [6] was “inactive” in each case. Also, the Potency result in [14], in test [15], in test [8], in test [11] and in test [12] was “inactive” throughout. The max activation in test [13] was -1.32% (inactive). Moreover, the Potency entry in test [10] was “inactive and 34.7 µM (active)”.

As for `CC(C)[N+](C)(CCOC(=O)C1c2ccccc2Oc2ccccc21)C(C)C`, the Potency entry in test [1], in test [2], in test [3], in [4], in [5] and in test [6] was “inactive” each time. Further, the Potency result in test [14], in test [15], in [8], in [9], in test [11] and in [12] was “inactive” in each case. Moreover, the max activation in test [13] was 0.826% (inactive). In addition, in test [7], the Potency was 100 nM (active) and 195 nM (active).

Take `CN(Cc1cnc2nc(N)nc(N)c2n1)c1ccc(C(=O)N[C@@H](CCC(=O)O)C(=O)O)cc1`: the Potency result in test [1], in test [2], in test [3], in test [4], in test [5] and in test [6] was “inactive” throughout. The Potency entry in test [14], in [15], in test [8], in [10], in test [11] and in test [12] was “inactive” each time. The max activation in [13] was -6.01% (inactive).

Regarding `FC(F)(F)C(Cl)Br` (centres undefined), the Potency entry in [1], in test [2], in test [3], in [4], in test [5] and in test [6] was “inactive” each time. Besides, the Potency result in test [14], in test [15], in test [7], in [8], in test [9] and in test [10] was “inactive” in each case. In addition, the Potency result in [11] and in test [12] was “inactive” in each case. Also, the max activation in [13] was -0.375% (inactive).

As to `CCO[Si](CCCNC(N)=O)(OCC)OCC`, the Potency entry in test [1], in test [2], in [3], in test [4], in test [5] and in [6] was “inactive” in each case. Further, the Potency entry in test [7], in test [9], in [10], in [11] and in test [12] was “inactive” in each case. In addition, the Potency entry in [8] is “inactive and 56.4 µM (active)”.

`CCOC(=O)C(C)Oc1ccc(Oc2cnc3cc(Cl)ccc3n2)cc1` (centres undefined): the Potency result in test [1], in test [2], in test [3], in [4], in test [5] and in [6] was “inactive” throughout. Also, the Potency result in test [12] is “inactive”. The Potency in test [7] was 32.5 µM (active); in [8], 33.3 µM (active); in test [9] it was 23.6 µM (active); in test [10] it was 52.8 µM (active); in [11], 15.9 µM (active) and 18.3 µM (active).

In the case of `O=C(O)c1cc(=O)[nH]c(=O)[nH]1`, the Potency result in test [1], in [2], in test [3], in [4], in [5] and in test [6] was “inactive” throughout. Besides, the Potency entry in test [14], in test [15], in test [9], in test [11] and in test [12] was “inactive” in each case. For the same molecule, the max activation in test [13] was -3.14% (inactive). Further, the Potency was 40 µM (active) and inactive in [8]; 40 µM (active) and inactive in test [10].

As for `C=CCNCC=C`, the Potency entry in [1], in test [2], in test [3], in [4], in [5] and in test [6] was “inactive” throughout. Moreover, the Potency result in test [7], in test [9], in test [11] and in test [12] was “inactive” in each case. Further, the Potency was 39.8 µM (active) in test [8]; “inactive and 39.9 µM (active)” in test [10].
